Compound activity from PubChem.
BCLXL inh: inhibitors of human Bcl-xL; 0.7% of 320,000 active; inhibition, % at 10.9 µM; GST-Bcl-xL / FITC-Bim BH3 peptide fluorescence polarization; AID 2129; Q07817;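 active means inhibition above the mean of all tested compounds plus 3 SD, cutoff set per campaign, cut at about 30% in these data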;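 further: 0% = DMSO wells and 100% = unlabeled Bim-BH3 peptide competitor; inhibitors lower millipolarization by displacing the labeled peptide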
GLD-1 TGE inh: GLD-1-TGE RNA interaction inhibition (C. elegans); inhibition, % at 5.96 µM; 0.44% of 320,000 active; purified GLD-1 + fluorescein TGE RNA, fluorescence polarization; Q17339;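 active means percent inhibition above a per-plate cutoff, the plate mean of test compounds plus 3 SD, cut at about 30% in these data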;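 further: 0% = DMSO wells with GLD-1 and probe and 100% = wells lacking GLD-1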
Target sequence (Q17339 whole entry, looked up): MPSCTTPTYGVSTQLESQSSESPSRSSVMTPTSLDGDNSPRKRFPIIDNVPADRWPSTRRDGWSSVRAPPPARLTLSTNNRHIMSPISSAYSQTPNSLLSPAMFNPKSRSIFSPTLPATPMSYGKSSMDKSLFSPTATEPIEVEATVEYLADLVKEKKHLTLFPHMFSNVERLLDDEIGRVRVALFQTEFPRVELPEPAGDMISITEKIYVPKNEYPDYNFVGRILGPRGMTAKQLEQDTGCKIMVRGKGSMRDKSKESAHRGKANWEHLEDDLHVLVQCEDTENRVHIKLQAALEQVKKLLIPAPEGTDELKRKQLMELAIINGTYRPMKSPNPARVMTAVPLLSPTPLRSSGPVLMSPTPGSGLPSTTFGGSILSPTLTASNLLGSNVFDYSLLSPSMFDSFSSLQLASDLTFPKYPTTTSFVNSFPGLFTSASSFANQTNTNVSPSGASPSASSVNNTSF
Mcl1 Noxa PPI: Mcl-1/Noxa interaction inhibition; TR-FRET Mcl-1/Noxa peptide binding, 2 h; Q07820; 1.5% of 220,000 active; inhibition, % at 21.7 µM; AID 1022;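 active means compounds that cut the protein-peptide binding signal by more than 50% relative to plate controls in a single-dose test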;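 further: His-tagged Mcl-1 with rhodamine Noxa BH3 peptide and terbium anti-His antibody; 0% = Mcl-1 plus Noxa peptide wells and 100% = peptide-only wells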
Mcl-1 Bim block: disrupts Bim peptide binding to human Mcl-1 | Bead-based flow cytometry, Bim peptide-Mcl-1 binding | inhibition, % at 10 µM | 0.1% of 190,000 active; in the data active means inhibition above about 40%;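 further: 0% = no compound tracer wells and 100% = peptide blocker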
Mcl1-Bid inh: disrupts binding of human Mcl-1 to Bid peptide | Q07820 | TR-FRET Mcl-1/Bid-Dy647 peptide binding, 1536-well | inhibition, % at 21.7 µM | 0.97% of 220,000 active | AID 1021;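 active means compounds that cut the binding signal by more than half at the single screening dose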;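 further: His-tagged Mcl-1 with europium anti-His antibody binding Bid BH3 peptide; 0% = Mcl-1 plus peptide wells and 100% = peptide-only wells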
MCL1-BIM inh: MCL1-BIM-BH3 interaction inhibition (human); GST-MCL1 / FITC-Bim-BH3 fluorescence polarization; 0.68% of 320,000 active; inhibition, % at 10.9 µM; Q07820;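 active means inhibition above the mean inhibition of all tested compounds plus 3 SD, set per campaign, cut at about 40% in these data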;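 further: 0% = DMSO wells and 100% = unlabeled Bim-BH3 peptide control; higher means more loss of mP so more displacement of Bim peptide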
Active calls of the source: *; · = not tested or not shown; + = active, no number. Shown are actives, neighbours in structure and some others; about 2.3% of the full set was active somewhere.

SMILES | BCLXL inh | GLD-1 TGE inh | Mcl1 Noxa PPI | Mcl-1 Bim block | Mcl1-Bid inh | MCL1-BIM inh
COc1cccc(NC(=O)COc2coc(CN3CCc4ccccc4C3)cc2=O)c1 | 5 | 3 | · | · | · | -5
COc1cccc(/C=N/n2c(SC)nnc2-c2ccccc2)c1OC | -2 | -6 | -2 | -2 | -18 | -1
Cc1ccccc1/C=C/c1cc[n+](C)cc1 | -6 | 2 | 20 | -4 | 14 | -12
O=c1oc2ccccc2n1CCn1c2ccccc2c2nc3ccccc3nc21 | 3 | -3 | -34 | 12 | 90* | -5
Cn1cc(/C=C(\C#N)C(=O)Nc2cccc([N+](=O)[O-])c2)c2ccccc21 | 10 | -7 | 29 | 3 | 52* | -2
COc1ccc(/C=N\NC(=O)c2cc(O)c(O)c(O)c2)cc1CN1CCN(c2ccc(F)cc2)CC1 | 21 | -1 | 70* | 0 | -38 | 17
Cc1ccc(S(=O)(=O)N(C)Cc2ccc(C(=O)NN=C3C4CC5CC(C4)CC3C5)cc2)cc1 | 0 | 2 | 1 | -6 | -11 | 5
COc1ccccc1N1CSC2=C(C#N)C(c3ccc(SC)cc3)CC(=O)N2C1 (stereo not given) | -15 | -10 | 83* | 8 | 2 | -14
COC(=O)c1[nH]c2ccccc2c1NC(=O)c1c(F)cccc1F | 1 | -3 | 17 | · | -18 | 4
O=C1N=c2ccccc2=C1c1[nH]c(=S)[nH]c1O | 13 | 2 | 65* | -4 | -24 | 16
CCN1C(=O)c2cccc3c(NC(=O)C4CCCCC4)ccc1c23 | 5 | -2 | 43 | -4 | 83* | 8
CCn1nc([N+](=O)[O-])c(C(C#N)c2nc3cc(C(F)(F)F)ccc3s2)c(Cl)c1=O (stereo not given) | 7 | 15 | 90* | 4 | 36 | 6
Cc1cc(NC(=O)C(C)SCC(=O)Nc2cc(C(F)(F)F)ccc2N2CCOCC2)no1 (stereo not given) | 1 | 4 | · | · | · | 0
COc1cccc(C2=CC(c3ccc(N(C)C)cc3)n3ncnc3N2)c1 (stereo not given) | 4 | -99 | 2 | -3 | -8 | -11
Cc1ccccc1OCC(=O)NNC(=O)CCN1C(=O)c2ccccc2C1=O | 0 | -1 | -11 | 0 | -17 | 15
CCCC(C)NC(=O)Cn1c(=O)c2c(ncn2CCC(C)C)n(Cc2ccccc2)c1=O (stereo not given) | -6 | 6 | · | · | · | -6
CCN1/C(=C/C=C/c2oc3ccc4ccccc4c3[n+]2CC)Oc2ccc3ccccc3c21 | 80* | -69 | 21 | 24 | 89* | 135*
CCCn1nc([N+](=O)[O-])c(C(C#N)c2nc3ccccc3o2)c(Cl)c1=O (stereo not given) | 21 | 2 | 60* | 1 | 31 | 27
CCOC(=O)c1c(C)[nH]c(C(=O)CSc2nc3ccccc3o2)c1C | 8 | 0 | 69* | -1 | -7 | 0
CC(C)N(Cc1ccccc1)C(=O)COC(=O)c1cc[n+]([O-])cc1 | · | 1 | · | · | · | ·
COc1ccc(/C=N/Nc2nc(C)cc(-c3ccccc3)n2)c(OC)c1 | 4 | -1 | · | · | · | 6
CC1(C)CC=C(NNC(=O)c2cccnc2)C(=O)C1 | 14 | 67* | 4 | -2 | -45 | 16
Cc1cc(/C=C2\SC(=S)NC2=O)c(C)n1-c1ccccc1 | -23 | -50 | 42 | · | -49 | -51
CN1C(=O)Nc2cccc3cccc1c23 | 1 | 2 | · | · | · | 7
CCCc1cc(=O)[nH]c(SCC(=O)c2c(C)[nH]c3ccccc23)n1 | -2 | -4 | 11 | · | 76* | -2
SMILES | BCLXL inh | GLD-1 TGE inh | Mcl1 Noxa PPI | Mcl-1 Bim block | Mcl1-Bid inh | MCL1-BIM inh
O=C(/C=C/c1cccs1)Nc1scc(-c2ccccc2)c1C(=O)O | · | · | 46 | -2 | 93* | ·
COc1ccc(C(=O)Nc2nc3ccc4nc(C)sc4c3s2)cc1 | -7 | 2 | 53* | 2 | 13 | -15
Cc1ncc(CCl)c2c1OC(C)(C)OC2 | 6 | -4 | 34 | -2 | 19 | 6
Cc1nn(C)cc1C(C)NCc1c(C(=O)N2CCCCCCC2)nc2ccc(Cl)cn12 (stereo not given) | -1 | 0 | 5 | 1 | -3 | 2
Cc1ccc(S(=O)(=O)Nc2ccnc3ccccc23)cc1 | 1 | 0 | -2 | 0 | 63* | 5
O=[N+]([O-])c1cc(CN2CCOCC2)c2cccnc2c1O | · | · | 94* | -1 | -16 | ·
O=C(c1ccncc1)N1CCN(C2CCC(c3ccccc3)CC2)CC1 (stereo not given) | 0 | 1 | 28 | · | -11 | -8
CC/C(O)=C1\C(=O)CCCC1=NCc1nc2ccccc2[nH]1 | 4 | -4 | 17 | 2 | -11 | -2
COc1ccccc1CCc1nnc(CCC(=O)NCCCOc2cccnc2)o1 | 5 | 9 | -1 | -1 | -23 | 12
CC(=O)Nc1ccc(NC(=O)CSc2ccccn2)cc1 | 3 | -3 | -7 | -8 | -5 | -5
Nc1ccc2c(c1Cl)C(=O)c1ccc(N)c(Cl)c1C2=O | · | · | 87* | · | 46 | ·
COc1cccc(/C=c2\s/c(=C\C(=O)C(C)(C)C)[nH]c2=O)c1 | -1 | -4 | 30 | 0 | -8 | -2
O=[N+]([O-])c1ccc(O)c(C=Nc2ccc3c(c2)OCO3)c1 | 3 | 4 | -4 | · | -9 | -4
CC(=O)Nc1ccc(N2CCCC2)cc1 | 12 | -7 | 6 | -3 | -49 | 12
O=C(Nc1nc(-c2ccco2)c(-c2ccco2)s1)C1CC(=O)N(c2ccc3c(c2)OCCO3)C1 (stereo not given) | 8 | -1 | 75* | 5 | 19 | 12
CCOC(=O)COc1ccc(/C=C2/C(=O)NN(c3ccc(F)cc3)C2=O)cc1OC | 1 | -8 | · | · | · | 5
COc1ccc(CN2CCN(CCSc3ccc(C)cc3)CC2)c(OC)c1OC | 7 | 9 | · | · | · | 9
CCOC(=O)c1ccc(N2NC(=O)/C(=C/c3ccc(OC(=O)c4ccco4)c(OC)c3)C2=O)cc1 | 15 | 4 | 56* | 9 | -43 | 20
C=CCn1c(O)c(N=NC(=O)CNC(=O)/C=C/c2ccco2)c2ccccc21 | 10 | 0 | 69* | -2 | -16 | 29
OCCNc1nc(Nc2ccccc2)nc(Nc2ccccc2)n1 | 2 | 7 | 92* | -1 | -1 | -2
N#C/C=C1/NC(=O)c2ccccc2S1 | 8 | -65 | 10 | -8 | 65* | 7
Cc1c(C(=O)c2ccc(Cl)cc2[N+](=O)[O-])c2ccccn2c1CCC#N | 3 | 19 | 4 | -4 | -13 | 5
Fc1ccc(Cn2nnnc2C(c2ccc(Cl)cc2)N2CCSCC2)cc1 (stereo not given) | 6 | 7 | 11 | 43* | 14 | 8
CCC1=NN2C(=N)/C(=C\c3ccc(SCc4ccco4)o3)C(=O)N=C2S1 | 21 | 2 | 64* | 5 | -14 | 31
O=C(C1COc2ccccc2O1)N1CCN(Cc2ccc(Br)cc2F)CC1 (stereo not given) | 3 | 3 | · | · | · | 0
